Assay results from the supplement of paper PMC9262897, “Low-cost anti-mycobacterial drug discovery using engineered E. coli” (Nature Communications, 2022).
Counter-ions that a name gives are not always drawn. ± gives the standard deviation of the averaged measurements.

Legend:
Assay in all cases: growth (OD600 after 10 h); higher = more growth (less inhibition)
[1] = system: E. coli TESEC Alr+ wild-type control; details: compound 0.1 mM; raw OD600 reference: median of DMSO wells 0.241, cell-free background 0.041
Protocol: (§1)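 TESEC Mtb Alr E. coli, or the Alr+ wild-type control, in 384-well plates with Prestwick library compounds at 0.1 mM and 1% DMSO, across arabinose induction levels of 1E3 to 1E7 nM. Growth is read as OD600 after 10 h at 37 °C in triplicate biological replicates.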

[2] = system: E. coli TESEC Mtb Alr; details: compound 0.1 mM
Protocol: as §1

[3] = system: E. coli TESEC Mtb Asd; details: compound 0.1 mM
Protocol: (§2)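 TESEC E. coli strains in which the native enzyme is deleted and replaced by arabinose-inducible Mtb Asd, DapB, CysH or TrpD, each grown in its selective medium. Strains were screened against the Prestwick library at 0.1 mM and 1% DMSO in 384-well format at low and high arabinose induction. Growth is read as OD600 after 10 h in triplicate.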

[4] = system: E. coli TESEC Mtb Alr; details: compound 0.1 mM; remark: listed apart in the source
Protocol: (§3)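 TESEC Mtb Alr E. coli (ΔaraC ΔtolC ΔentC Δalr ΔdadX, arabinose-inducible Mtb Alr) or the Alr+ wild-type control strain, grown in defined M9-fructose medium without D-alanine in 96-well plates with Prestwick library compounds at 0.1 mM and 1% DMSO. Low Alr induction is 0.1 µM arabinose and high induction is 10 mM arabinose.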

[5] = system: E. coli TESEC Mtb DapB; details: compound 0.1 mM
Protocol: as §2

[6] = system: E. coli TESEC Alr+ wild-type control; details: compound 0.1 mM; raw OD600 reference: median of DMSO wells 0.49, cell-free background 0.052
Protocol: as §3

[7] = arabinose 1000 nM, raw OD600 reference: median of DMSO wells 0.294, cell-free background 0.041
[8] = arabinose 10000 nM, raw OD600 reference: median of DMSO wells 0.264, cell-free background 0.041
[9] = arabinose 100000 nM, raw OD600 reference: median of DMSO wells 0.201, cell-free background 0.041
[10] = arabinose 1000000 nM, raw OD600 reference: median of DMSO wells 0.193, cell-free background 0.041
[11] = arabinose 10000000 nM, raw OD600 reference: median of DMSO wells 0.146, cell-free background 0.041
[12] = arabinose induction (level): High, raw OD600 reference: median of DMSO wells 0.331, cell-free background 0.041
[13] = arabinose induction (level): Low, raw OD600 reference: median of DMSO wells 0.417, cell-free background 0.041
[14] = arabinose 100 nM, raw OD600 reference: median of DMSO wells 0.413, cell-free background 0.052
[15] = arabinose 10000000 nM, raw OD600 reference: median of DMSO wells […], cell-free background 0.052
[16] = arabinose induction (level): High, raw OD600 reference: median of DMSO wells […], cell-free background 0.041
[17] = arabinose induction (level): Low, raw OD600 reference: median of DMSO wells 0.227, cell-free background 0.041

Row | SMILES | growth [1] | growth [2, 7] | growth [2, 8] | growth [2, 9] | growth [2, 10] | growth [2, 11] | growth [3, 12] | growth [3, 13] | growth [4, 14] | growth [4, 15] | growth [5, 16] | growth [5, 17] | growth [6]
1 | Clc1ccc(CCC(Cn2ccnc2)Sc2c(Cl)cccc2Cl)cc1 (stereo not drawn) [Butoconazole nitrate] | 0.0548 ± 0.0082 | 0.0578 ± 0.0014 | 0.066 ± 0.0018 | 0.0622 ± 0.00087 | 0.0664 ± 0.00089 | 0.0514 ± 0.0014 | 0.0629 ± 0.00052 | 0.0669 ± 0.0063 | 0.1 ± 0.057 | 0.115 ± 0.013 | – | – | –
2 | C[C@@](Cc1ccc(O)c(O)c1)(NN)C(=O)O [Carbidopa] | 0.225 ± 0.0049 | – | – | – | – | – | 0.283 ± 0.11 | 0.357 ± 0.04 | 0.375 ± 0.014 | 0.257 ± 0.012 | 0.159 ± 0.016 | 0.173 ± 0.018 | 0.499 ± 0.048
3 | C=C1c2c(Cl)ccc(O)c2C(O)=C2C(=O)[C@]3(O)C(O)=C(C(N)=O)C(=O)[C@@H](N(C)C)[C@@H]3[C@@H](O)[C@H]12.O=C(O)c1cc(S(=O)(=O)O)ccc1O [Meclocycline sulfosalicylate] | 0.0437 ± 0.0018 | – | – | – | – | – | 0.0721 ± 0.0074 | 0.0594 ± 0.0053 | 0.0611 ± 0.00062 | 0.0561 ± 0.00065 | 0.156 ± 0.089 | 0.05473 ± 0.00042 | 0.05223 ± 0.00012
4 | C[C@H]1NC(=O)NC1=O [Methylhydantoin-5-(D)] | 0.257 ± 0.0085 | – | – | – | – | – | 0.46 ± 0.085 | 0.467 ± 0.0073 | 0.405 ± 0.015 | 0.321 ± 0.015 | 0.202 ± 0.012 | 0.244 ± 0.012 | 0.607 ± 0.018
5 | CN1CCN(c2c(F)cc3c(=O)c(C(=O)O)cn(CCF)c3c2F)CC1 [Fleroxacin] | 0.0517 ± 0.002 | – | – | – | – | – | 0.0848 ± 0.0081 | 0.0766 ± 0.014 | 0.0555 ± 0.0013 | 0.05217 ± 5.8e-05 | 0.0682 ± 0.001 | 0.0599 ± 0.003 | 0.0565 ± 0.002
6 | CC1COc2c(N3CCN(C)CC3)c(F)cc3c(=O)c(C(=O)O)cn1c23 (stereo not drawn) [Ofloxacin] | 0.04363 ± 5.8e-05 | – | – | – | – | – | 0.0587 ± 0.0023 | 0.0597 ± 0.0025 | 0.0542 ± 0.0012 | 0.05103 ± 0.00031 | 0.0501 ± 0.0018 | 0.05347 ± 0.00015 | 0.0509 ± 0.00059
7 | C=C[C@H]1CN2CC[C@H]1C[C@@H]2[C@@H](O)c1ccnc2ccc(OC)cc12 [Quinidine hydrochloride monohydrate] | 0.22 ± 0.004 | 0.28 ± 0.019 | 0.265 ± 0.01 | 0.181 ± 0.0089 | 0.138 ± 0.0072 | 0.144 ± 0.0058 | 0.239 ± 0.04 | 0.412 ± 0.012 | 0.4326 ± 0.004 | 0.356 ± 0.0089 | – | – | –
8 | CN1CCN(CCCN2c3ccccc3Sc3ccc(Cl)cc32)CC1 [Prochlorperazine dimaleate] | 0.04087 ± 0.00015 | – | – | – | – | – | 0.059 ± 0.0069 | 0.166 ± 0.025 | 0.287 ± 0.21 | 0.0531 ± 0.0013 | 0.156 ± 0.021 | 0.139 ± 0.0076 | 0.04753 ± 0.00025
9 | CC(C)NCC(O)COc1ccc(CCOCC2CC2)cc1 (stereo not drawn) [Betaxolol hydrochloride] | 0.222 ± 0.0081 | – | – | – | – | – | 0.264 ± 0.049 | 0.359 ± 0.069 | 0.404 ± 0.011 | 0.341 ± 0.014 | 0.235 ± 0.026 | 0.246 ± 0.011 | 0.562 ± 0.028
10 | CC(=O)O[C@@]12CO[C@@H]1C[C@H](O)[C@@]1(C)C(=O)[C@H](O)C3=C(C)[C@@H](OC(=O)[C@H](O)[C@@H](NC(=O)OC(C)(C)C)c4ccccc4)C[C@@](O)([C@@H](OC(=O)c4ccccc4)[C@H]21)C3(C)C [Docetaxel] | 0.266 ± 0.005 | – | – | – | – | – | 0.248 ± 0.011 | 0.373 ± 0.071 | 0.4282 ± 0.0041 | 0.297 ± 0.0093 | 0.204 ± 0.016 | 0.229 ± 0.047 | 0.614 ± 0.12
11 | CC(C)c1nc(CN(C)C(=O)N[C@H](C(=O)N[C@@H](Cc2ccccc2)C[C@H](O)[C@H](Cc2ccccc2)NC(=O)OCc2cncs2)C(C)C)cs1 [Ritonavir] | 0.166 ± 0.0093 | – | – | – | – | – | 0.245 ± 0.0089 | 0.15 ± 0.008 | – | – | – | – | –
12 | CC(=O)Oc1ccccc1C(=O)O [Acetylsalicylic acid] | 0.242 ± 0.003 | 0.2936 ± 0.0015 | 0.292 ± 0.014 | 0.202 ± 0.019 | 0.19 ± 0.01 | 0.147 ± 0.0031 | 0.264 ± 0.051 | 0.314 ± 0.022 | 0.413 ± 0.011 | 0.334 ± 0.012 | – | – | –
13 | O=C1c2ccccc2C(=O)C1c1ccccc1 [Phenindione] | 0.243 ± 0.0053 | – | – | – | – | – | 0.226 ± 0.037 | 0.321 ± 0.023 | 0.408 ± 0.0092 | 0.302 ± 0.025 | 0.194 ± 0.0095 | 0.227 ± 0.017 | 0.488 ± 0.05
14 | CCCCNc1cc(C(=O)O)cc(S(N)(=O)=O)c1Oc1ccccc1 [Bumetanide] | 0.234 ± 0.0058 | – | – | – | – | – | 0.226 ± 0.01 | 0.449 ± 0.062 | 0.426 ± 0.0046 | 0.333 ± 0.02 | 0.209 ± 0.027 | 0.215 ± 0.038 | 0.492 ± 0.048
